High-throughput results: PubChem BioAssay, ICCB-Longwood Screening Facility, Harvard Medical School
Only some compounds are listed: those with a hit (about 1.5% of all), similar ones and a draw of the others.
PV pol inh – poliovirus RNA polymerase inhibition; P03300; poliovirus polymerase elongation, fluorescence polarization; hits give low values; % elongation, % (compound at 16.7 µg/mL); 150,000 compounds, 0.66% hits; AID 588519; in the data active = % elongation below about 90%
AID504770 – E. coli YBA685 growth inhibition, screen for V. cholerae RctB inhibitors; AID 504770; z-score (concentration not given with the values); E. coli YBA685 rctB-dependent plasmid, OD600 growth, 3 h; hits give low values; 130,000 compounds, 0.27% hits; in the data active = z-score below about -2, passing the limit was not always enough
MenB inh – blocks the Mycobacterium tuberculosis MenB enzyme. P9WNP5. MenB enzyme assay, absorbance read-out. inhibition, % (no concentration beside the values). 100,000 compounds, 0.43% hits. AID 540299; in the data active = inhibition above about 21%, passing the limit was not always enough
Mtb MbtI inh – blocks the Mycobacterium tuberculosis siderophore enzyme MbtI; P9WFX0; purified MbtI enzyme, fluorescence intensity read-out; inhibition, % (test concentration not listed); 100,000 compounds, 0.89% hits; in the data active = inhibition mostly above about 56%, no sharp cut-off; inactive = mostly below about 77%
Target sequence (P9WFX0 whole entry, looked up): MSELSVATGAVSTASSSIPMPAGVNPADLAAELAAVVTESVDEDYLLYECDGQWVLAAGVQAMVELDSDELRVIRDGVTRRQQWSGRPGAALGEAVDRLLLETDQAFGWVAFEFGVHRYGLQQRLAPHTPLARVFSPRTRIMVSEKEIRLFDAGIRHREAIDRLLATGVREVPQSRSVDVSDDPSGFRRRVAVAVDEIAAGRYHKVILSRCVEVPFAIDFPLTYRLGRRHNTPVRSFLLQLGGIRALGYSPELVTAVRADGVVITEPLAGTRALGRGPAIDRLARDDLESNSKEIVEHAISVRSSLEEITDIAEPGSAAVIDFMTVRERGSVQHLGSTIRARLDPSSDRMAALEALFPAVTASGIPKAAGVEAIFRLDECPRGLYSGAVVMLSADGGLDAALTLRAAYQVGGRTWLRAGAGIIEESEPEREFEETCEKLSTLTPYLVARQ
Starred values were filed as active, the others as inactive; i = inactive; . = no result given; ! = not confirmed by another sample.

SMILES	PV pol inh	AID504770	MenB inh	Mtb MbtI inh
CCn1cc(C(=O)NCC(C)C)c(=O)c2cc(F)c(N3CCN(C(=O)c4ccco4)CC3)cc21	101	-0.3	3	25
CCOC(=O)c1ccc(-n2c(N)c(C(=O)NCC3CCCO3)sc2=S)cc1 (stereo not given)	96	-0.6	-13	92*
CC(C)(C)OC(=O)NCc1cccs1	102	0.95	33*	6
O=[n+]1c(CO)c(CO)n([O-])c2ccccc21	101	-8.7*	11	8
N#Cc1c(NC(=O)/C=C/c2cccs2)sc2c1CCC2	.	-0.45	.	.
COc1cc(OC)cc(C(=O)N2CCC(C(=O)NCCc3ccccc3)CC2)c1	102	2	48*	3
Cc1ccc(/C=C2/C(=O)/C(=C/c3ccc(C)o3)C3CCC2N3C)o1	71	-1.6	-138	58
CCOC(=O)c1c(NC(=O)C(C)Oc2ccc(Cl)c(C)c2)sc2c1CCCC2 (stereo not given)	104	.	.	.
CCOC(=O)c1c(C)[nH]c(C)c1C(=O)CO/N=C/c1ccco1	103	-0.05	-4	1
CC1=NN(c2nc3ccccc3[nH]2)C(=O)C1Cc1ccccc1 (stereo not given)	107	-0.85	-74	76*
C=CCN1C(=O)NC(=O)/C(=C\c2ccc(O)c(O)c2)C1=O	101	0.9	-50	20
O=C(NOC(=O)c1cccs1)c1ccccc1	101	-2.6*	-14	5
COc1ccc(-c2cc(-c3ccccc3)c(C#N)c(SCC(O)CS(=O)(=O)Cc3ccc(Cl)cc3)n2)cc1 (stereo not given)	105	.	.	.
N#CC(C#N)=C/C=C(\Sc1nnnn1-c1ccccc1)c1ccccc1	98	-0.35	-10	84*
CCOC(=O)/C(C#N)=C/c1ccc(N2CCCCC2)o1	82	0.6	-180	14
CSc1c(NC(=O)/C=C\C(=O)O)cccc1C(F)(F)F	97	-0.05	-4	-7
CCN1C(=O)N/C(=C/c2ccc(-c3cc(C(=O)O)ccc3Cl)o2)C1=O	108	-0.45	-19	9
NC1=NN=C(c2ccc3c(c2)OCCO3)CS1	98	1.1	15	16
COc1ccc(Cl)cc1NC(=O)c1sc2nc(-c3ccc(OC)c(OC)c3)ccc2c1N	104	.	.	.
CCC(=O)Nc1nc2ccccc2s1	.	-0.05	.	8
c1ccc(-c2cc(N3CCCC3)n3cnnc3n2)cc1	101	0.15	1	-7
Cc1nnc(N2CCCC(C(=O)NCc3ccco3)C2)c2nn(-c3ccccc3)c(C)c12 (stereo not given)	101	-0.95	0	i
CC1CN(c2nc(-c3cccs3)cc(C(F)(F)F)c2C#N)CC(C)O1 (stereo not given)	.	-0.1	.	.
CC(C)Cn1cc(NC(=O)NCc2cccc(Cl)c2)c2ccccc2c1=O	58*	.	.	.
CC(CO)(CO)NC(=O)Cc1cc(=O)[nH]c(=O)[nH]1	105	-0.9	-47	-7
SMILES	PV pol inh	AID504770	MenB inh	Mtb MbtI inh
C=CCN1C(=O)/C(=C\C=C2/CCCN2C)SC1=S	.	1.2	-17	10
Cc1cc(SCC(=O)Nc2ccccc2)c2ccccc2n1	89*	-0.05	-31	.
CO/N=C(\C(=O)NC1C(=O)N2C(C(=O)OCOC(=O)C(C)(C)C)=C(/C=C\c3scnc3C)CSC12)c1csc(N)n1 (stereo not given)	100	-0.1	-1	-15
Cc1ccc(OC(=O)CCC(=O)Nc2ccc(S(N)(=O)=O)cc2)cc1	101	-0.45	-31	5
NC(=O)C(c1ccccc1)c1ncc(C(F)(F)F)cc1Cl (stereo not given)	.	-2.7*	.	.
O=C(NCC1COc2ccccc2O1)c1cn(-c2ccc(F)cc2)nn1 (stereo not given)	104	0.95	-22	-4
Fc1ccccc1-c1nnc2ccc(C(F)(F)F)cn12	16*	0.95	14	.
Cc1nn(Cc2ccc(C(=O)Sc3ccc(C(F)(F)F)cn3)o2)c(C)c1Br	104	0.55	9	86*
CCCSc1nc(-c2ccc(OC)cc2)cc(-c2ccccc2OC)c1C#N	88*	.	.	.
Cn1c(COc2ccccc2)n[nH]c1=S	102	-0.5	-42	65*!
Cc1ccc(N2CCN(C(=O)Nc3cn(CC(C)C)c(=O)c4ccccc34)CC2)c(C)c1	68*	.	.	.
COc1cc(-c2ccc(/C=C3\SC(=N)N(c4nccs4)C3=O)o2)c(OC)cc1Cl	113	-0.05	-29	56*
CC(=O)N=C1SC2CS(=O)(=O)CC2N1Cc1ccccc1Cl (stereo not given)	103	-2.2	-5	-16
CCc1c(CN2CCN(c3cccc(C)c3C)CC2)csc1C	56*	.	.	.
CCOc1ccc(NC(=O)c2c(NC(=O)c3ccccc3Br)sc3c2CCC(C)C3)cc1 (stereo not given)	78*	.	.	.
CC(CNC(=O)CC1=NS(=O)(=O)c2ccccc2N1)c1ccccc1 (stereo not given)	106	1.3	-34	-8
COc1ccccc1CCN=Cc1ccnc(SCc2ccc(Cl)cc2Cl)n1	104	0.35	-2	-6
CCC(CC)NC(=O)c1ccc[nH]c1=S	102	0.2	-21	93*
C1=CCC(CNCCCn2ccnc2)CC1 (stereo not given)	102	-0.15	10	-1
COc1ccccc1C1=NN(C(=S)Nc2ccccc2)C(c2ccco2)C1 (stereo not given)	101	0.1	-38	73*
O=C(c1ccc(C(=O)N2CCc3ccccc3C2)cc1)N1CCc2ccccc2C1	109	-0.2	-16	.
c1cc(-c2csnn2)ccc1-c1csnn1	.	1.1	.	.
CC(Sc1ccccn1)C(=O)Nc1ccccc1 (stereo not given)	102	0.35	-42	94*
O=C1NC(=O)N(c2ccccc2)C(=O)/C1=C/c1ccccc1	98	2.1	-40	3
CCOC(=O)c1c(NC(=O)COc2cccc(C(F)(F)F)c2)sc2c1CCCCC2	90*	.	.	.
SMILES	PV pol inh	AID504770	MenB inh	Mtb MbtI inh
CCCCn1c(=O)[nH][nH]c1=S	96	2	-17	78*
CC1=C/C(=C/N(C)c2ccccc2)C(=O)S1	100	-0.7	-147	28
N/C(=N\O)c1ccncc1	102	1.7	-17	-8
C/C(=C/C(=O)O)C(=O)Nc1nc(-c2cccs2)cs1	.	0.15	-10	72*
Cc1c(/C=N/n2cnnc2)[nH]n(-c2ccccc2)c1=O	101	-0.95	-13	.
COc1ccc(-c2cc(-c3ccccc3)c(C#N)c(SCC(O)CS(=O)(=O)Cc3ccccc3)n2)cc1 (stereo not given)	108	.	.	.
COC(=O)C(C(=O)OC)C(Nc1ccccc1)c1ccccc1 (stereo not given)	25*	-0.1	3	.
O=C1OC(c2cccs2)=N/C1=C\c1cccc(F)c1	88*	-0.2	.	95
Cc1nc2c3ccccc3nc(NNC(=O)CCC(=O)N3CCN(c4ccccc4)CC3)n2n1	85*	.	.	.
Cn1nc(C(=O)N2CCN(c3ccc(Cl)cc3)CC2)c2c1-c1ccccc1SC2	110	.	.	.
Cc1ccc(S(=O)(=O)N[C@@H](Cc2ccccc2)C(=O)CCl)cc1	102	.	-14	64*
Cc1occc1-c1nnc2sc(-c3cccc(F)c3)nn12	103	0.15	-73	95*
Cc1ccc(NC(=O)CCC(=O)c2cccs2)cc1	102	-1.1	-6	-7
CCOC(=O)c1cc(-c2ccc(/C=C(\C#N)C(N)=C(C#N)C#N)o2)ccc1Cl	93	2.1	-154	10
Cc1cc(OCC(=O)Nc2c(C)ccc3nsnc23)ccc1Cl	104	0.1	-14	-1
Cc1cc(Cl)cc(C)c1OCC1COS(=O)O1 (stereo not given)	82*	0.15	-6	-4
